From PubChem BioAssay AID485317 (Broad Institute, 2010) come the findings set out here.

Out of some 290,000 compounds screened, about 11,000 (3.8%) were called active. For the sample, actives were picked, then their nearest neighbours and some compounds at random. Values without a mark were called inactive.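 Rule for the calls: active = mean replicate inhibition above about 79%, with every replicate also reaching it (limit read from the data); inconclusive = only one of the two criteria met; inactive = mean below limit and not every replicate reaching it.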

This assay deals with FAD-linked sulfhydryl oxidase ALR (Homo sapiens) (UniProt P55789). Put plainly: inhibitors of human ALR sulfhydryl oxidase, primary screen, biochemical, H2O2 detection, HRP-luminol luminescence, single point (AID 485317). The settings on record: purified ALR, DTT oxidation, hits give high values, concentration not given here.
Chain of FAD-linked sulfhydryl oxidase ALR (Homo sapiens) (P55789 whole entry, looked up): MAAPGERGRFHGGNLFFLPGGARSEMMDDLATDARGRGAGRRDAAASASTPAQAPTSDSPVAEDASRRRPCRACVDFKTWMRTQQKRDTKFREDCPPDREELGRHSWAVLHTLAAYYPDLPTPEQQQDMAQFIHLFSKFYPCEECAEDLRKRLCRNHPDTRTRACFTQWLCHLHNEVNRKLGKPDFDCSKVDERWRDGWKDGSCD
Take `CC(=O)Nc1ccc(S(=O)(=O)Nc2ccc(N3CCCCC3)cc2)cc1`: the inhibition was 99.4% (active).

For the compound `Cc1ccc(C(=O)NCCNC(=O)c2ccccc2)cc1`, the inhibition is -3.69%.

For the compound `C#CCN(N(C)c1ncc(C(F)(F)F)cc1Cl)S(=O)(=O)c1ccc2ccccc2c1`, the inhibition was 89.2% (active).

Take `COc1ccc(NC(C)=O)cc1NC(=O)CN1CCN(c2ccccn2)CC1`: the inhibition was -9.42%.

`CC(C)c1ccc(NC2CCCN(C(=O)c3ccncc3)C2)cc1` (stereo unspecified): the inhibition is 53.9%.

As to `CC1(C)CC[C@@]2(C(=O)O)C(C1)C1=CCC3[C@@]4(C)CC[C@H](O)C(C)(C)C4CC[C@@]3(C)[C@]1(C)C[C@H]2O` (stereo partly specified), the inhibition is -9.85%.

On to `O=C(NCc1ccccn1)Nc1ccc(Cl)cc1`, for which the inhibition is -24.3%.

Turning to `Cc1cccc(NC(=O)CN2C(=O)CNC2=O)c1`, the inhibition is -1.19%.

In the case of `O=C(NCc1cccs1)c1ccc(CS(=O)Cc2ccccc2Cl)o1` (stereo unspecified), the inhibition was 21.5%.

As to `COCCn1c(SCC(=O)Nc2ccc3c(c2)CCC3)nc2ccccc2c1=O`, the inhibition was -0.883%.

Consider `O=C(NNc1ccccn1)c1ccc(Cl)nc1`, for which the inhibition is 91.6% (active).

In the case of `Nc1ccc(Nc2ccccc2)cc1`, the inhibition was -2.25%.

On to `CC(C)CC1(C)NC(=O)N(CC(=O)Nc2ccc3c(c2)OCCO3)C1=O` (stereo unspecified), for which the inhibition was 4.51%.

`COc1cc(C(=O)NCC(=O)N2CC=C(c3ccccc3)CC2)cc(OC)c1OC`: the inhibition is 3.4%.

With `Cn1c(CNC(=O)c2ccccc2F)nnc1SCc1ccc(F)cc1`, the inhibition is -2.09%.

In the case of `Cc1nn(-c2ccccn2)c2c1C(c1ccncc1)C1=C(CC(C)(C)CC1=O)N2` (stereo unspecified), the inhibition was 16%.

On to `Cc1cccc(C)c1Nc1nnc(SCC(=O)Nc2sccc2C#N)s1`, for which the inhibition is 14.7%.

Consider `O=C(COc1ccc2oc3c(c2c1)CCCC3)Nc1ccccn1`, for which the inhibition was -9.11%.

In the case of `CCC[C@H]1CCCC/C=C\CCCC(=O)OCCN1C(=O)OC(C)(C)C`, the inhibition is -2.32%.

Consider `O=C1CSc2ccc(C(=O)NCc3ccccn3)cc2N1`, for which the inhibition is -5.07%.

With `O=C(O)c1ccc2c(c1)C(=O)N(c1ccc(/C=C/C(=O)c3ccccc3)cc1)C2=O`, the inhibition is 50.4%.

Consider `Cc1ccc(Nc2c(F)c(F)c(F)c(F)c2C(=O)O)c(C)c1`, for which the inhibition was 98.2% (active).

For `CCC(CC)c1nnc(NC(=O)C2=COCCO2)s1`, the inhibition was 2.79%.

Regarding `CC(=O)Nc1cccc(NC(=O)CSc2nccn2Cc2ccc(F)cc2)c1`, the inhibition is 98.1% (active).

`COc1cc(/C=N/NC(=O)CCc2n[nH]c(=O)[nH]c2=O)ccc1O`: the inhibition was 99.3% (active).

With `O=C1C=C(c2cc(C(F)(F)F)cc(C(F)(F)F)c2)C[C@@H](c2ccc3c(c2)OCO3)C1`, the inhibition is -3.13%.

What is called inhibition is the relative decrease from the control value, in per cent.
